The structures appear in SMILES notation. Records with an inconclusive call do not appear. Calls of active or inactive are those of the source. The calls were made as follows, unless noted: active = hit-call score of the fitted dose curve at least 0.9, where 1 is the maximum; inconclusive = response in the unintended direction; inactive = score below 0.9.

Read-out in assay [1]: Thyroid Hormone Responsive (THRSP), THRSP (gene 7069)
In words: LTEA_HepaRG_THRSP: Life Technologies and Expression Analysis (LTEA) Assay for Thyroid Hormone Responsive (THRSP) using HepaRG (AID 2283536; active = hit-call score of the fitted dose curve at least 0.9, where 1 is the maximum; inactive = score below 0.9). The following applies: mRNA level, 48 h; actives raise or lower the signal. In short, it runs like this: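 Differentiated HepaRG cells treated 48 h in serum-free induction medium with 8 half-log concentrations up to 100 uM (0.5% DMSO), duplicates. THRSP mRNA by TaqMan qRT-PCR normalised to ACTB, GAPDH, POLR2A; bidirectional fit versus DMSO.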

Read-out in assay [2]: Cellular tumor antigen p53 (Homo sapiens) (UniProt P04637)
In words: LTEA_HepaRG_TP53: Life Technologies and Expression Analysis (LTEA) Assay for Tumor Protein P53 (TP53) using HepaRG (AID 2283537; active = hit-call score of the fitted dose curve at least 0.9, where 1 is the maximum; inactive = score below 0.9). The following applies: mRNA level, 48 h; actives raise or lower the signal. In outline:
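HepaRG, 48 h exposure, top 100 uM, half-log 8-point, 0.5% DMSO vehicle, duplicates. Read: TP53 mRNA by TaqMan qRT-PCR, normalised to ACTB/GAPDH/POLR2A; bidirectional fit vs DMSO.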

Read-out in assay [3]: UDP glucuronosyltransferase (UGT1A1), UGT1A1 (gene 54658)
The assay can be described thus: LTEA_HepaRG_UGT1A1: Life Technologies and Expression Analysis (LTEA) Assay for UDP glucuronosyltransferase (UGT1A1) using HepaRG (AID 2283538; active = hit-call score of the fitted dose curve at least 0.9, where 1 is the maximum; inactive = score below 0.9). The following applies: mRNA level, 48 h; actives raise or lower the signal. In short, it runs like this:
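Human liver HepaRG cultures receive test chemical for 48 h, up to 100 uM in 0.5% DMSO, with phenobarbital induction controls. UGT1A1 mRNA is measured by qRT-PCR and normalized to ACTB, GAPDH and POLR2A.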

Read-out in assay [4]: UDP glucuronosyltransferase (UGT1A6), UGT1A6 (gene 54578)
The assay can be described thus: LTEA_HepaRG_UGT1A6: Life Technologies and Expression Analysis (LTEA) Assay for UDP glucuronosyltransferase (UGT1A6) using HepaRG (AID 2283539; active = hit-call score of the fitted dose curve at least 0.9, where 1 is the maximum; inactive = score below 0.9). As to conditions: mRNA level, 48 h; actives raise or lower the signal. In short, it runs like this:
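Expression was quantified by TaqMan qRT-PCR on Fluidigm arrays with ACTB/GAPDH/POLR2A normalization and bidirectional fitting against 0.5% DMSO. HepaRG cells (~100,000/well) were treated in duplicate for 48 h at eight half-log concentrations up to 100 uM in serum-free induction medium.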

Read-out in assay [5]: X-box binding protein 1 (XBP1), XBP1 (gene 7494)
In words: LTEA_HepaRG_XBP1: Life Technologies and Expression Analysis (LTEA) Assay for X-box binding protein 1 (XBP1) using HepaRG (AID 2283540; active = hit-call score of the fitted dose curve at least 0.9, where 1 is the maximum; inactive = score below 0.9). The following applies: mRNA level, 48 h; actives raise or lower the signal. In outline: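 XBP1 transcript by qRT-PCR (housekeeping-normalized: ACTB, GAPDH, POLR2A) after 48 h chemical treatment of HepaRG cells, 8-point half-log series topping at 100 uM, vehicle 0.5% DMSO. Gain and loss of signal fitted relative to DMSO.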

Assay [6] can be described thus: LTEA_HepaRG_LDH_cytotoxicity: Cytotoxicity Assessment in the Life Technologies and Expression Analysis (LTEA) Assay (AID 2283563). In outline:
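LDH release into culture medium read after 48 h chemical treatment of HepaRG cells. Duplicate wells, eight-point half-log series topping at 100 uM, 0.5% DMSO vehicle and baseline.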

The nature of assay [7]: ATG_XTT_Cytotoxicity: Cytotoxicity Assessment in the Attagene TRANS-FACTORIAL HepG2 Assay (AID 2283584). In outline: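 Viability endpoint from XTT after 24 h chemical exposure of reporter-transfected human HepG2 liver cells; signal loss fitted relative to DMSO negative control.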
Assay [8] in a line: TOX21_p53_BLA_p3_viability: Viability Assessment in the Tox21 HCT-116 p53 Agonism Beta-lactamase Assay, Phase 3 (AID 2283593).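 Also: cells exposed to compound for 16 h before reading.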 In outline: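 HCT116 cells, 4000/well, dosed 5 h after plating by pin transfer (217-fold dilution from DMSO stock) and incubated 16 h at 37C, 5% CO2. Viability read as ATP luminescence with CellTiter-Glo after 30 min at room temperature.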
Assay [9] concerns the target Cellular tumor antigen p53 (Homo sapiens) (UniProt P04637). In words: TOX21_p53_BLA_p3_ratio: Tox21 HCT-116 p53 Agonism Beta-lactamase Assay, Ratio, Phase 3 (AID 2283596). In short, it runs like this: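 HCT116 p53-bla cells (4000/well) given compound in DMSO (217-fold dilution) after 5 h, incubated 16 h at 37C. CCF4-AM substrate 2 h at room temperature; 460/530 nm emission ratio, gain fitted against DMSO.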

A short description of assay [10]: TOX21_p53_BLA_p4_viability: Viability Assessment in the Tox21 HCT-116 p53 Agonism Beta-lactamase Assay, Phase 4 (AID 2283597).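 Also: hits lower the luminescence signal meaning cytotoxicity.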 In outline: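 Following a 16 h exposure at 37C, the treated HCT116 wells were first read for the FRET ratio. They were then lysed with CellTiter-Glo, and ATP luminescence was recorded after 30 min at room temperature.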
Assay [11] has as its target Cellular tumor antigen p53 (Homo sapiens) (UniProt P04637). In words: TOX21_p53_BLA_p5_ratio: Tox21 HCT-116 p53 Agonism Beta-lactamase Assay, Ratio, Phase 5 (AID 2283599). In short, it runs like this: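 HCT-116 p53-bla cells (4000/well) plated 5 h, dosed with compound (217-fold DMSO dilution) for 16 h at 37 C; CCF4-AM substrate 2 h at room temperature. Activity is the 460/530 nm emission ratio (405 nm excitation), fitted in gain-of-signal direction versus DMSO.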

Assay [12] in a line: TOX21_p53_BLA_p5_viability: Viability Assessment in the Tox21 HCT-116 p53 Agonism Beta-lactamase Assay, Phase 5 (AID 2283600). In short, it runs like this:
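After the 460/530 nm beta-lactamase measurement, the wells received an ATP-detection luciferase reagent; signal was read 30 min later at RT. Compound treatment lasted 16 h on cells pre-incubated 5 h post-seeding.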

Assay [13] deals with Cellular tumor antigen p53 (Homo sapiens) (UniProt P04637). In words: TOX21_p53_BLA_p4_ratio: Tox21 HCT-116 p53 Agonism Beta-lactamase Assay, Ratio, Phase 4 (AID 2283601). In outline:
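HCT-116 p53 beta-lactamase reporter cells (4000/well) preincubated 5 h, then compound (217-fold dilution of DMSO stock) for 16 h at 37C. CCF4-AM substrate added 2 h at room temperature; 460/530 nm emission ratio fitted upward versus DMSO.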

Assay [14] is described as follows: Tanguay_ZF_120hpf_MORT_legacy: (Legacy) Oregon State University Tanguay Lab 120 Hour Post-fertilization zebrafish Assay for Mortality (AID 2283633).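 As to AC50: fitted as increase in binary mortality versus DMSO negative control.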 In outline: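 Static waterborne exposure from 6 to 120 hpf at 28C of single dechorionated wild-type (5D) embryos per well, 0.64% DMSO final. Death recorded present/absent by brightfield at 24 and 120 hpf.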
A short description of assay [15]: Tanguay_ZF_120hpf_YSE_legacy: (Legacy) Oregon State University Tanguay Lab 120 Hour Post-fertilization zebrafish Assay for Yolk Sac Edema (AID 2283634).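 As to AC50: actives raise the incidence of yolk sac edema above the DMSO baseline.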 In short, it runs like this: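 Presence or absence of yolk sac edema was recorded at 120 hpf in surviving larvae. These were wild-type Tropical 5D embryos, chorion removed at 4 hpf, held in static exposure at 28C from 6 hpf with 0.64% DMSO vehicle.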

The nature of assay [16]: Tanguay_ZF_120hpf_AXIS_legacy: (Legacy) Oregon State University Tanguay Lab 120 Hour Post-fertilization zebrafish Assay for Body Axis Malformation (AID 2283635).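 As to AC50: potency for an increased fraction of larvae scored with body axis malformation.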 In short, it runs like this:
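Binary scoring of axis defects at 120 hpf under brightfield, fitted positive versus DMSO. Tropical 5D embryos, chorion removed by pronase at 4 hpf, were singly exposed in sealed, dark plates at 28C from 6 hpf; DMSO 0.64% final.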

A short description of assay [17]: Tanguay_ZF_120hpf_SNOU_legacy: (Legacy) Oregon State University Tanguay Lab 120 Hour Post-fertilization zebrafish Assay for Snout Malformation (AID 2283637). In outline:
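Dechorionated tropical 5D wild-type zebrafish embryos exposed statically from 6 to 120 hpf at 28C, one per well, in 0.64% DMSO. Snout malformation scored as present/absent by brightfield at 120 hpf; dead embryos not scored.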

Assay [18] is described as follows: TOX21_p53_BLA_p2_viability: Viability Assessment in the Tox21 HCT-116 p53 Agonism Beta-lactamase Assay, Phase 2 (AID 2283591).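 Also: compound exposure lasted 16 h at 37 °C; actives lower the ATP signal meaning cytotoxicity.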 In short, it runs like this: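 HCT116 p53-bla cells, 4000/well, dosed after 5 h plating (217-fold dilution of DMSO stocks) and incubated 16 h at 37C. Viability taken as cellular ATP by CellTiter-Glo luminescence after 30 min RT; signal loss marks cytotoxicity.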

Assay [19] addresses Cellular tumor antigen p53 (Homo sapiens) (UniProt P04637). In words: TOX21_p53_BLA_p2_ratio: Tox21 HCT-116 p53 Agonism Beta-lactamase Assay, Ratio, Phase 2 (AID 2283592). In outline:
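Gain-of-signal p53 agonism was scored from the beta-lactamase FRET ratio (460/530 nm, 405 nm excitation) in HCT116 cells treated 16 h at 37C, 5% CO2, with DMSO serving as negative control and baseline.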

Assay [20] is described as follows: Tanguay_ZF_120hpf_EYE_legacy: (Legacy) Oregon State University Tanguay Lab 120 Hour Post-fertilization zebrafish Assay for Eye Malformation (AID 2283636).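 Also: binary presence or absence of eye malformation scored by brightfield in 120 hpf larvae.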 In outline:
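Dechorionated Tropical 5D zebrafish embryos, one per well from 6 hpf, static exposure to 120 hpf at 28C, 0.64% DMSO. Eye malformation scored present/absent by brightfield; dead embryos not scored.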

Chain of Cellular tumor antigen p53 (Homo sapiens) (P04637 whole entry, looked up): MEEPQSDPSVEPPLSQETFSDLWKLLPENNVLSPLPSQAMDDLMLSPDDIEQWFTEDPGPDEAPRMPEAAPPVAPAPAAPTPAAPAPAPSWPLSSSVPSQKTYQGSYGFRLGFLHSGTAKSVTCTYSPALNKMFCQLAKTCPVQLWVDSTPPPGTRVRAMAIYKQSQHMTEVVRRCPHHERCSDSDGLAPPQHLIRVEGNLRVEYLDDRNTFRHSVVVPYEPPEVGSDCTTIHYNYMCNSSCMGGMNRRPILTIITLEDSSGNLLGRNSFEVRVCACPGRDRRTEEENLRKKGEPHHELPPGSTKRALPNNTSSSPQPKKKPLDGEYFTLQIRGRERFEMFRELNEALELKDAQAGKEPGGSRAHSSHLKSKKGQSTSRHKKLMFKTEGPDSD

For `CC1(C)CC(N=C=O)CC(C)(CN=C=O)C1` (centres undefined), the compound was classed as inactive in assay [1], in assay [2], in [3], in [4], in assay [5] and in assay [6]. Also, the result in assay [7], in [8], in assay [9], in assay [10], in assay [11] and in assay [12] was inactive. In addition, the outcome in assay [13], in [14], in assay [15], in assay [16] and in assay [17] was inactive.
Regarding `CC1(C)NC(=O)NC1=O`, the outcome in assay [1], in assay [2], in [3], in [4], in assay [5] and in assay [6] was inactive. For the same compound, the compound was classed as inactive in assay [7], in [18], in [19], in [8], in assay [9] and in [10]. Besides, the result in [11], in assay [13], in [14], in [15] and in assay [20] was inactive.
Consider `Cc1nc(-c2ccc3c(c2)CCN(CCC2CCC(NC(=O)/C=C/c4ccc(F)cc4)CC2)CC3)no1` (centres undefined), for which the result in [1], in [2], in [3], in assay [4], in assay [5] and in assay [6] was inactive. Also, the outcome in assay [7], in assay [18], in assay [19], in assay [9], in [10] and in [12] was inactive. The result in assay [13], in assay [14], in assay [15], in [16], in [20] and in assay [17] was inactive. In addition, in assay [11], the AC50 (commonly the concentration at which the activity in the assay is half-maximal) was 37.9 µM (active).
In the case of `C=CCOC(=O)c1ccccc1C(=O)OCC=C`, the compound was called inactive in [1], in assay [2], in assay [3], in assay [4], in [5] and in assay [6]. In addition, the outcome in assay [7], in [18], in assay [9], in assay [11], in assay [12] and in assay [13] was inactive. For the same compound, the compound was called inactive in assay [16], in assay [20] and in [17]. For the same compound, the figures for the AC50 in [14] and in [15] were 13.9 µM (active) and 30.9 µM (active), respectively.
Turning to `CCCCCCCCCCO`, the compound was called inactive in assay [1], in assay [2], in assay [3], in assay [4], in assay [5] and in assay [6]. Moreover, the compound was called inactive in assay [7], in assay [18], in [9], in assay [11], in assay [12] and in [13]. Besides, the outcome in assay [14], in assay [15], in assay [16], in assay [20] and in assay [17] was inactive.
Regarding `COc1cc(C=O)ccc1O`, the outcome in assay [1], in assay [2], in [3], in assay [4], in [5] and in assay [6] was inactive. For the same compound, the call in assay [7], in [18], in assay [8], in [9], in assay [10] and in assay [11] was inactive. The outcome in assay [12], in [13] and in assay [14] was inactive. The AC50 in assay [15] is 43.3 µM (active); in [16], 49.2 µM (active); in assay [20], 60.5 µM (active); in [17], 36.6 µM (active).
As for `CN1CCCC1=O`, the outcome in [1], in assay [2], in [3], in assay [4], in assay [5] and in [6] was inactive. For the same compound, the compound was classed as inactive in [7], in assay [19], in [8], in [9], in assay [10] and in assay [11]. Besides, the call in assay [12], in assay [13], in [14], in [15], in assay [16] and in assay [20] was inactive.
